# Reference: PubChem BioAssay (Tox21)
# Results filed as inconclusive are left out. Entries that show only a call come without a potency. More than one record can exist for a structure, and the calls need not agree. Activity calls are given as the source filed them. The call rests on the fitted dose curve; in most records, active means well fitted cell-killing curve with a large enough effect in the repeat runs; inconclusive means weak or mixed curves, or effect the other way; inactive means flat fitted curve, though single readings scatter.
# Assay: cAMP Responsive Elements (CRE) small molecule agonists, cell-based qHTS assay: qHTS cell viability counter screen (AID 2060914); further: nearly all actives have a fitted effect of over 50% in size
# Conditions: CRE-bla HEK293T viability, CellTiter-Glo luminescence, 5 h; series mostly up to 92.4 µM
# How it was run: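 Cytotoxicity counter screen multiplexed with the CRE-bla reporter assay in HEK 293T cells: 3 h compound exposure at 37 °C, followed by CellTiter-Glo luminescence measured in the same wells.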
# Potency means the concentration at half of the fitted maximal effect.
SMILES,Potency,"activity change, negative = cytotoxicity"
CC[N+](C)(CC)CC,inactive,–
CC(=O)Nc1cccc(N)c1,inactive,–
COC(/C=C(\C)CCC=C(C)C)OC,inactive,–
CC1(C)Oc2ccc(C#N)cc2[C@@H](N2CCCC2=O)[C@@H]1O,inactive,–
CCCCOc1cc(C(=O)NCCN(CC)CC)c2ccccc2n1,inactive,–
CCCN(C1CCN(C(=O)C2CCNCC2)CC1)[C@@H]1CCc2ccc(OC)cc2C1,inactive,–
Oc1ccc(OCc2ccccc2)cc1,inactive,–
O=CC=C(c1ccccc1)c1ccccc1,inactive,–
Cc1cc2c(C(C)C)c(O)c(O)c(C=O)c2c(O)c1-c1c(C)cc2c(C(C)C)c(O)c(O)c(C=O)c2c1O,26.6 µM (active),–
CCOC(=O)c1ccccc1C(=C1C=C(Br)C(=O)C(Br)=C1)c1cc(Br)c(O)c(Br)c1,inactive,–
O=c1cccccc1O,inactive,–
CC(C)(c1ccc(Oc2ccc(N)cc2)cc1)c1ccc(Oc2ccc(N)cc2)cc1,inactive,–
CCc1cc(Cc2cc(CC)c(N)c(CC)c2)cc(CC)c1N,inactive,–
CCCC[P+](CCCC)(CCCC)CCCC,inactive,–
O=C1CCCCCN1SSN1CCCCCC1=O,inactive,–
NC(N)=NCCN1CCCCCCC1,–,-6.13% [at 0.349 µM] (inactive)
O=[Se](O)O,15.4 µM (active),25.7% [at 18.9 µM] (inactive)
O=C(CS)Nc1ccccc1,inactive,–
CCCc1ncc(C(=O)O)s1,inactive,–
Oc1ccc(C2CNCCc3c2cc(O)c(O)c3Cl)cc1 (stereo unspecified),inactive,–
C/C(=C(\CCOP(=O)(O)O)SC(=O)c1ccccc1)N(C=O)Cc1cnc(C)nc1N,–,-13.5% [at 8.39 µM] (inactive)
CCCCCC1CCCC(=O)O1 (stereo unspecified),inactive,–
CN(C(=O)C(Cl)Cl)c1ccc(OC(=O)c2ccco2)cc1,inactive,–
C/C=C/C(=O)CC,–,7.79% [at 18.9 µM] (inactive)
Cc1ccc2c(n1)Oc1ccc(C(C)C(=O)OCC(=O)N(C)C)cc1C2 (stereo unspecified),inactive,–
CCCCCO,inactive,–
C=C1CC[C@H](O)C/C1=C\C=C1/CCC[C@]2(C)[C@@H]([C@H](C)CCCC(C)C)CC[C@@H]12,inactive,–
C1CCC2=NCCCN2CC1,inactive,–

SMILES,Potency,"activity change, negative = cytotoxicity"
NNC(=O)c1ccncc1,inactive,–
CC(C)(C)CC(C)(C)c1ccc(OCCO)cc1,inactive,–
CCOC(CN1CCN(CC(C)C(=O)c2ccccc2)CC1)c1ccccc1 (stereo unspecified),–,-1.12% [at 18.9 µM] (inactive)
Oc1cccc(-c2c3nc(c(-c4cccc(O)c4)c4ccc([nH]4)c(-c4cccc(O)c4)c4nc(c(-c5cccc(O)c5)c5ccc2[nH]5)CC4)C=C3)c1,inactive,–
CCOc1ccc2nc(N)sc2c1,inactive,–
CC(=O)OCc1ccccc1,inactive,–
O=C(O)CCCc1c[nH]c2ccccc12,inactive,–
c1ccc2c(c1)CCC2,inactive,–
Nc1nc(Cl)nc2c1ncn2[C@@H]1O[C@H](CO)[C@@H](O)[C@@H]1F,inactive,–
CC(C)=CCC[C@H](C)CCO,inactive,–
CC(C)C(OC(=O)c1ccccc1)C(C)(C)COC(=O)c1ccccc1 (stereo unspecified),inactive,–
C=CC/C=C/C,inactive,–
NC(=NCCCCCCN=C(N)/N=C(\N)Nc1ccc(Cl)cc1)/N=C(\N)Nc1ccc(Cl)cc1,48.1 µM (active),–
O=C(/C=C/c1ccc(O)c(O)c1)O[C@@H]1C[C@@](OC(=O)/C=C/c2ccc(O)c(O)c2)(C(=O)O)C[C@@H](O)[C@@H]1O,inactive,–
N#C/C(=C1/SC[C@@H](c2ccc(Cl)cc2Cl)S1)n1ccnc1,inactive,–
NC(CS)C(=O)O (stereo unspecified),inactive,–
COc1ccc([N+](=O)[O-])cc1N,inactive,–
Cc1ccc2cccnc2c1,inactive,–
CC(CC(C)(C)C)CC(C)(C)CC(C)(C)C (stereo unspecified),inactive,–
CCCC1C(CC)=CC(CC)=CN1c1ccccc1 (stereo unspecified),inactive,–
NC(=O)c1ccccc1C(N)=O,inactive,–
COc1ccc(C(=O)Nc2ccccc2)cc1[N+](=O)[O-],inactive,–
O=C(O)c1cc(N=Nc2ccc(S(=O)(=O)Nc3ccccn3)cc2)ccc1O,inactive,–
CC(C)(C(=O)O)c1ccc(C(O)CCCN2CCC(C(O)(c3ccccc3)c3ccccc3)CC2)cc1 (stereo unspecified),inactive,–
CCCCCCCCCCCCCCCC[N+](C)(C)CCN(Cc1ccc(OC)cc1)c1ncccn1,26.6 µM (active),–
Cc1ccc2sc3cccc(C)c3c2c1,inactive,–
CC(=O)OCC(=O)[C@@]12OC(C)(C)O[C@@H]1C[C@H]1[C@@H]3C[C@H](F)C4=CC(=O)C=C[C@]4(C)[C@@]3(F)[C@@H](O)C[C@@]12C,inactive,–
